MITF TRPM1 HTS – activators of MITF-driven TRPM1 promoter reporter, primary screen, cell-based, SK-MEL-5, luciferase, single point | 300,000 compounds, 0.75% hits | SK-MEL-5 TRPM1-promoter luciferase, 24 h; % of positive control, neutral wells = 0 | activation, % at 12.5 µM;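 active means mean activation of at least 80% with every replicate also reaching 80%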;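 further: 0% = neutral control wells and 100% = parthenolide positive control wells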
Statin myotox sup – suppressors of statin myotoxicity in C2C12 myotubes, primary screen, cell-based, single point, plate reader; C2C12 myotubes + simvastatin, ATP luminescence, 48 h; scaled: DMSO 0, geranylgeraniol control 100; rescue of ATP level, % at 7.49 µM; 330,000 compounds, 0.78% hits; AID 602340, 2012;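 active means mean ATP rescue above about 67%, or every replicate alone reaching that limit, limit read from the data, passing the limit was not always enough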;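 further: myotubes were challenged with 10 µM simvastatin during compound exposure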
EBV LMP1 NFkB – EBV LMP1-driven NF-kappaB luciferase reporter inhibitors, primary screen, cell-based, luminescence, single point. LMP1-induced NF-kappaB luciferase reporter cells. inhibition, % at 12.5 µM. 350,000 compounds, 0.69% hits. AID 504558, 2011; in the data active means inhibition above about 41%;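 further: 0% = neutral control wells and 100% = reference inhibitor control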
TRPM1 prom inh – inhibitors of MITF-dependent TRPM1 promoter reporter, primary screen, cell-based, SK-MEL-5, single point, luciferase. SK-MEL-5 TRPM1 promoter luciferase, 24 h. 330,000 compounds, 0.83% hits. inhibition, % at 12.5 µM;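 active means mean inhibition across replicates of 60% or more, whatever share of single replicates reaches that level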
Wnt act – Wnt/beta-catenin pathway activators, primary screen, cell-based, plate reader, single point; Wnt/beta-catenin reporter cell assay, activator; 300,000 compounds, 1.2% hits; activation, % at 9.35 µM; in the data active means activation above about 30%, passing the limit was not always enough;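 further: 0% = neutral control wells and 100% = positive control wells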
esBAF inh – Bmi1 luciferase reporter increase in mESCs, primary screen, esBAF inhibitor project, mouse ES cells, Bmi1 luciferase knock-in, single point | 24 h; 100% = twice the neutral-well signal | reporter increase, % at 12.5 µM | 350,000 compounds, 2% hits; in the data active means activation above about 40%;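 further: 0% = median of the plate's neutral control wells and 100% = double that signal; a rise in the Bmi1 reporter signal indicates esBAF inhibition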
* = called active by the depositor; / = not tested or not shown. A selection: hits, their analogues and other compounds. The true share with any hit is near 4%.

SMILES	MITF TRPM1 HTS	Statin myotox sup	EBV LMP1 NFkB	TRPM1 prom inh	Wnt act	esBAF inh
Fc1ccc(Cn2nnc(-c3ccc(CN4CCOCC4)cc3)n2)cc1	/	-3	21	-7	-7	5
O=C(Nc1ccon1)c1ccc(N2CCCCC2)c([N+](=O)[O-])c1	91*	/	-28	-82	29	/
CCC(=O)OCC(=O)Nc1ccc2c(c1)OCO2	0	-2	-7	1	5	4
CCOC(=O)N1N=C(c2ccc(C)cc2)CC1(O)C(F)(F)F (stereo not given)	35	3	9	-34	23	-7
CC(C)CC#Cc1ccc2c(c1)O[C@H](CN(C)C(=O)c1cccc(F)c1)[C@H](C)CN([C@@H](C)CO)S2(=O)=O	/	-2	/	/	/	-1
COCCCn1cnnc1SCC(=O)Nc1ccc(S(=O)(=O)N2CCCC2)cc1	-2	14	60*	4	-6	1
Clc1ccc(-n2ncc3c(N4CCCC4)ncnc32)cc1	-10	/	52*	10	/	/
O=C(CN1CCCCCC1)NCC1CCCO1 (stereo not given)	8	5	1	-8	-2	-3
O=C(Nc1nc2c(F)cccc2s1)c1ccc([N+](=O)[O-])o1	/	37	-22	/	0	30
CC(Oc1ccccc1)C(=O)Nc1cccc(-c2nc3ccccc3[nH]2)c1 (stereo not given)	/	-22	-4	-4	/	46*
CC(/C=C/c1ccco1)=N/NC(=O)OC(C)(C)C	33	/	-4	-29	57*	/
O=C(/C=C/Nc1ccc(Oc2ccccc2)cc1)c1ccco1	75	/	-32	-79	59*	/
Cc1ccc(N(C(=O)c2ccc(S(=O)(=O)N3CCOCC3)cc2)C2C=CS(=O)(=O)C2)cc1 (stereo not given)	0	-4	-3	4	-1	-3
Cc1ccc(NC(=O)C2(C)CCN2C(=O)Cc2ccccc2Cl)cc1C (stereo not given)	/	9	/	/	-2	2
COc1ccc(Br)cc1Cn1nnc(C(=O)Nc2ccc3c(c2)OCCO3)c1N	-1	-14	-10	3	-2	13
Cc1ccccc1C(=O)Nc1cccc(C(=O)N/N=C/c2ccc3c(c2)OCO3)c1	38	-4	-37	-40	1	43*
O=C(NCc1cccs1)c1cc2c(s1)-c1ccccc1OC2	/	-1	-51	/	-1	68*
COc1ccc(C(CC(=O)c2ccc(O)cc2)S(=O)(=O)c2ccc(C)cc2)cc1 (stereo not given)	86*	-13	-1	-85	20	33
O=C(O)c1cc2cc(F)ccc2[nH]1	-19	-2	85*	21	-16	0
O=C(CN1C(=O)NC(Cc2c[nH]c3ccccc23)C1=O)Nc1ccc(F)c(F)c1F (stereo not given)	3	7	-7	-1	-4	-5
CSc1ccccc1OCc1cc(C(=O)N(C)Cc2ccncn2)no1	117*	/	-21	-116	16	/
CCN(CC)S(=O)(=O)c1ccc(N2CCOCC2)c(NC(=O)COc2ccc(Cl)cc2)c1	5	16	4	-3	-4	12
CCCCOc1ccc(C(=O)Nc2ccncc2)cc1	16	/	15	-17	/	/
COC(=O)c1ccc2c(=O)[nH]c(CSc3nc(C)cs3)nc2c1	31	3	-9	-24	35*	23
COc1ccc(S(=O)(=O)Nc2ccccn2)c(C)c1C	-3	8	-5	4	-5	-11
OCCCNc1ncnc2c1[nH]c1ccccc12	/	/	-1	6	-5	/
Cc1[nH]nc2c1C(c1ccc(F)cc1)N(Cc1ccccc1)C2=O (stereo not given)	/	/	/	/	-2	/
Cn1c(N)c(C(=O)COC(=O)c2cc(S(=O)(=O)N3CCOCC3)ccc2F)c(=O)n(C)c1=O	-82	1	0	82*	96*	5
